Data published in PubChem BioAssay (Tox21).
Several values for one entry are separate records, joined by “and”; a condition that tells them apart may be missing. Equal values may be shown once. Records with an inconclusive call do not appear. Entries that show only a call come without a potency. Where a structure was tested more than once in an assay, its records may differ in their call. Activity calls are given as the source filed them. Unless noted, calls come from the whole dose curve; as a rule, active = well fitted curve in the direction sought with a large enough effect in the repeat runs; inconclusive = weak or mixed curves; inactive = no such curve, though single readings can be large; an effect the other way counts as inactive or inconclusive.

Columns and labels:
[1] = qHTS assay to identify small molecule antagonists of the thyroid receptor (TR) signaling pathway - cell viability counter screen (AID 743064); note: nearly all actives have a fitted effect of over 50% in size; note: potency is the fitted concentration of half-maximal effect
Summary of the method: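 Counter screen for cytotoxicity: compound plus T3 (1 nM final) on GH3.TRE-Luc cells, 23.5 h at 37 °C, then fluorescence viability readout with CellTiter-Fluor.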

[2] = system: thyroid hormone receptor (rat, GH3 cells); assay: qHTS assay to identify small molecule agonists of the thyroid receptor (TR) signaling pathway (AID 743066; calls by dose curve)
[3] = qHTS assay to identify small molecule antagonists of the estrogen receptor alpha (ER-alpha) signaling pathway using the BG1 cell line - cell viability counter screen (AID 743081);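 note: compound given together with 17beta-estradiol as the ER stimulus; nearly all actives have a fitted effect of over 45% in size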; note: potency is the fitted concentration of half-maximal effect
Aromatase (Homo sapiens) = Aromatase (Homo sapiens) (UniProt P11511); assay: qHTS assay to identify aromatase inhibitors (AID 743083); note: nearly all actives have a fitted effect of over 55% in size; note: potency is the fitted concentration of half-maximal effect
[4] = target: Estrogen receptor (Homo sapiens) (UniProt P03372); assay: qHTS assay to identify small molecule antagonists of the estrogen receptor alpha (ER-alpha) signaling pathway (AID 743069; active = well fitted curve in the direction sought with a large enough effect in the signal ratio in the repeat runs, not every such curve was filed as active; the % refers to the signal ratio)
Summary of the method: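 Reporter cells (ER-alpha-bla, HEK293 background) are conditioned overnight in stripped-serum medium (2% charcoal-stripped FBS). Compound and 17beta-estradiol exposure runs 18 hr at 37C, 5% CO2.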

[5] = qHTS assay to identify small molecule antagonists of the estrogen receptor alpha (ER-alpha) signaling pathway - cell viability counter screen (AID 743074; calls by dose curve;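 note: HEK293 cells carrying ER-alpha-UAS-bla reporter stimulated with 17beta-estradiol; nearly all actives have a fitted effect of over 45% in size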)
[6] = target: Estrogen receptor (Homo sapiens) (UniProt P03372); assay: qHTS assay to identify small molecule agonists of the estrogen receptor alpha (ER-alpha) signaling pathway (AID 743075; calls by dose curve;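 note: HEK293 GripTite cells with ER-alpha and UAS-driven beta-lactamase reporter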)
[7] = target: Estrogen receptor (Homo sapiens) (UniProt P03372); assay: qHTS assay to identify small molecule agonists of the estrogen receptor alpha (ER-alpha) signaling pathway using the BG1 cell line (AID 743079); note: nearly all actives have a fitted effect of over 20% in size; note: potency is the fitted concentration of half-maximal effect
[8] = qHTS assay to identify small molecule antagonists of the estrogen receptor alpha (ER-alpha) signaling pathway using the BG1 cell line (AID 743080; calls by dose curve;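 note: BG1 cells stimulated with 17beta-estradiol alongside compound; nearly all actives have a fitted effect of over 25% in size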; note: potency is the fitted concentration of half-maximal effect)
Summary of the method: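 Luciferase inhibition measured with ONE-Glo after 30 min at RT in BG1Luc4E2 cells given test compounds and 17beta-estradiol for 21.5 h at 37 C; CellTiter-Fluor viability read in the same wells beforehand.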

[9] = qHTS assay to identify small molecule antagonists of the thyroid receptor (TR) signaling pathway (AID 743065); note: series mostly up to about 70 µM; nearly all actives have a fitted effect of over 55% in size
Summary of the method: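 GH3.TRE-Luc rat pituitary cells (two TREs driving luciferase) were dosed with compound, then stimulated with 1 nM T3 (final) for 23.5 h at 37 C. ONE-Glo luminescence was the read-out, with CellTiter-Fluor fluorescence as the cytotoxicity counter-screen.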

Chain of Aromatase (Homo sapiens) (P11511 whole entry, looked up): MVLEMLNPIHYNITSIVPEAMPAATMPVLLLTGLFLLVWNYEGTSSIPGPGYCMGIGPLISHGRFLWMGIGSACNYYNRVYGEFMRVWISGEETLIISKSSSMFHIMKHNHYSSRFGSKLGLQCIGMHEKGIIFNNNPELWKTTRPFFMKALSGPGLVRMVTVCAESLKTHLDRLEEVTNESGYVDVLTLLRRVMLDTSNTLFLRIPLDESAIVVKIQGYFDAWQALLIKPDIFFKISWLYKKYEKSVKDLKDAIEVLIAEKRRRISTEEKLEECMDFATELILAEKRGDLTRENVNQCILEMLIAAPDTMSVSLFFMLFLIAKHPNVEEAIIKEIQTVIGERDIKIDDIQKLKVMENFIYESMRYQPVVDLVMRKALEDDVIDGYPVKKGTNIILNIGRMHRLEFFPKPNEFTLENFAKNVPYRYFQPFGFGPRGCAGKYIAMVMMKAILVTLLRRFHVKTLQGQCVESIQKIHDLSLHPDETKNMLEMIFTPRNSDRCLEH
Chain of Estrogen receptor (Homo sapiens) (P03372 whole entry, looked up): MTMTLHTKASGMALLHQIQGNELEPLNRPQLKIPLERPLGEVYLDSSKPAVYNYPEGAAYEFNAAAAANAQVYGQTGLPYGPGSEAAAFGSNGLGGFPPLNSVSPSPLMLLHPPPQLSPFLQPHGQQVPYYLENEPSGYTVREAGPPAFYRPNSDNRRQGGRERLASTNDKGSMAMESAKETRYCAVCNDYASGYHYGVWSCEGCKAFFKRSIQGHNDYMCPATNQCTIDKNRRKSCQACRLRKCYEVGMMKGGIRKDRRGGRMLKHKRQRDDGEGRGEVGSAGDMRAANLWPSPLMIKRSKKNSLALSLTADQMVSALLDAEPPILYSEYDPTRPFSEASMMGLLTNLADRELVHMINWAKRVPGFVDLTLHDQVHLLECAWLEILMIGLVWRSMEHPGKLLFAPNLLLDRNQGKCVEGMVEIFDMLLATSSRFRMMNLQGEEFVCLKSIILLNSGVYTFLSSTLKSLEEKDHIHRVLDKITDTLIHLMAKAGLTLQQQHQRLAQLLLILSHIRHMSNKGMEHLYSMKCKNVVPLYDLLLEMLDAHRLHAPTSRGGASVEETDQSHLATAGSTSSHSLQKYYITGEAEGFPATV

| Structure (SMILES) | Potency [1] | Potency [2] | Potency [3] | Potency (Aromatase (Homo sapiens)) | Potency [4] | Potency [5] | Potency [6] | Potency [7] | Potency [8] | Potency [9] |
| --- | --- | --- | --- | --- | --- | --- | --- | --- | --- | --- |
| CCC(C)c1ccccc1O (stereo unspecified) | inactive | inactive | inactive | inactive | – | – | – | – | – | – |
| CC(C)OC(=O)C(C)(C)Oc1ccc(C(=O)c2ccc(Cl)cc2)cc1 | – | – | inactive | inactive and 68.6 µM (active) | inactive | inactive | inactive | inactive | inactive and 61.1 µM (active) | – |
| O=C=Nc1ccc(Cc2ccc(N=C=O)cc2)cc1 | inactive | inactive | inactive | – | – | inactive | – | – | – | – |
| CN(C)c1nc(N(C)C)nc(N(C)C)n1 | inactive | – | inactive | – | – | inactive | – | – | – | – |
| O=[N+]([O-])c1ccc2c(c1)Cc1ccccc1-2 | – | inactive | inactive | inactive | – | inactive | inactive | 13.7 µM (active) | inactive | – |
| Nc1ncnc2nc[nH]c12 | – | – | inactive | inactive | – | inactive | inactive | inactive | inactive | – |
| Cc1ccc(C(=O)c2cc(O)c(O)c([N+](=O)[O-])c2)cc1 | inactive and 61.1 µM (active) | inactive | 33.5 µM (active) and 54.5 µM (active) | – | – | – | – | – | – | – |
| COc1ccc(OC)c(C(O)CNC(=O)CN)c1 (stereo unspecified) | – | – | inactive | inactive | – | inactive | inactive | inactive | inactive | – |
| CCCCc1oc2ccccc2c1C(=O)c1cc(I)c(OCCN(CC)CC)c(I)c1 | 13.3 µM (active) and 26.6 µM (active) and 21.9 µM (active) | – | inactive | inactive and 43.6 µM (active) | inactive | – | inactive | inactive | inactive | – |
| CC(C)(C)NC(=O)[C@H]1CC[C@H]2[C@@H]3CC[C@H]4NC(=O)C=C[C@]4(C)[C@H]3CC[C@]12C | inactive | – | inactive | inactive | inactive | inactive | inactive | inactive | inactive | – |
| Nc1ccc(Nc2ccccc2)cc1 | 60.4 µM (active) and 30.6 µM (active) and 34.4 µM (active) | – | inactive | inactive | – | inactive | inactive | inactive | inactive | – |
| NNc1ccc(C(=O)O)cc1 | inactive | inactive | inactive | inactive | – | inactive | – | – | – | – |
| CCC(C)(O)CCCC(C)C (stereo unspecified) | – | inactive | inactive | inactive | – | inactive | inactive | inactive | inactive | inactive |
| CCCC(=O)O | inactive | – | inactive | inactive | – | inactive | – | – | – | – |
| CCOCCOCCO | inactive | inactive | inactive | inactive | – | inactive | – | – | – | – |
| CC(C)Oc1ccc2c(=O)c(-c3ccccc3)coc2c1 | – | – | inactive | inactive | – | – | – | – | – | – |
| O=C(Nc1ccc([N+](=O)[O-])cc1Cl)c1cc(Cl)ccc1O | – | – | inactive | inactive and 1.93 µM (active) | – | – | inactive | – | 0.841 µM (active) | – |
| CCC(C)CO (stereo unspecified) | – | inactive | inactive | inactive | inactive | inactive | inactive | inactive | inactive | inactive |
| CCCCC(CC)COCC1CO1 (stereo unspecified) | – | inactive | inactive | inactive | inactive | inactive | inactive | inactive | inactive | – |
| c1ccc(Nc2ccccc2)cc1 | inactive | – | inactive | inactive | – | inactive | – | – | – | – |
| CCOC(=O)C(C#N)=C(c1ccccc1)c1ccccc1 | inactive | inactive | inactive | inactive | – | inactive | – | – | – | – |
